Inconclusive results are not listed. The source made the active and inactive calls. Unless noted, calls follow the shape of the dose curve; as a rule, active = well fitted curve in the direction sought with a large enough effect; inconclusive = small, poorly fitted or top-dose-only effect, or another doubt; inactive = no such curve, though single readings can be large; an effect the other way counts as inactive or inconclusive.
Legend:
[1] = target: DNA polymerase III PolC-type (Bacillus subtilis (strain 168)) (UniProt P13267); assay: qHTS Validation Assay for the Inhibitors of DNA Replication in Gram-Positive Bacteria (AID 485295); also: potency is read from the fitted curve at half-maximal effect
Method in brief: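 PicoGreen fluorescence (ex 480–485/em 535–540 nm) reports dsDNA synthesized on ssM13Gori template with dNTPs/NTPs. Enzyme: holoenzyme rebuilt from purified PolC, beta subunit, SSB and primase. Compound preincubated before substrate addition; RT throughout.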

[2] = qHTS Validation Assay to Find Inhibitors of Chronic Active B-Cell Receptor Signaling (AID 485345; active = well fitted curve in the direction sought with a large enough effect in the main read-out, with a control signal flat, not every such curve was filed as active)
Method in brief: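 TMD8 ABC-DLBCL cells with dox-inducible green luciferase–IκBα fusion and red native luciferase; compounds 46 uM–3 nM, 4 h at 37C with doxycycline in 0.5% FBS IMDM. Green/red ratio normalized to basal and 10 uM MG-132.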

[3] = target: Beta-2 adrenergic receptor (Homo sapiens) (UniProt P07550); assay: qHTS validation assay of beta-arrestin-biased ligands of beta2-adrenergic receptor (AID 485366)
Method in brief: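 Arrestin-recruitment (Tango) reporter: ligand-bound beta2-AR recruits beta-arrestin, releasing tTA, which upregulates luciferase. Titrations of up to 46 microM incubated 18 hr at 37 degrees C before luminescent readout.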

[4] = target: ATP-dependent 6-phosphofructokinase (Trypanosoma brucei brucei) (UniProt O15648); assay: qHTS Validation Assay to Find Inhibitors of T. brucei phosphofructokinase (AID 485368); conditions: T. brucei PFK enzyme assay, qHTS 7-point titration; at 57.5 µM (top of the series)
Method in brief: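 Steps: substrate mix (0.5 mM F6P, 0.1 mM ATP, MgCl2, TEA pH 8.0); compound; 1.25 nM T. brucei PFK; 45 min RT; ATP depletion 10 min; ADP-to-ATP detection 10 min; luminescence read; curve fitting and classification.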

[5] = Quantitative high throughput screen for delayed death inhibitors of the malarial parasite plastid, 96 hour incubation (AID 488745); also: nearly all actives have a fitted effect of over 70% in size; also: potency is read from the fitted curve at half-maximal effect
Method in brief: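 Infected erythrocytes were added to compound in Albumax-supplemented RPMI 1640 at 0.1% parasitemia and 2% hematocrit (final), incubated 96 h at 37 C under 5% CO2, then luciferase reagent was added and luminescence measured.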

[6] = Quantitative high throughput screen for delayed death inhibitors of the malarial parasite plastid, 48 hour incubation (AID 488752); also: nearly all actives have a fitted effect of over 65% in size; also: potency is read from the fitted curve at half-maximal effect
Method in brief: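 Readout is firefly luciferase luminescence from a reporter integrated into the parasite genome, with lower signal taken as inhibited growth. Infected red cells (0.1% parasitemia, 2% hematocrit final) are cultured with compound for one 48 h cycle at 37 C.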

[7] = target: Thioredoxin reductase 1, cytoplasmic (Rattus norvegicus) (UniProt O89049); assay: qHTS Assay for Substrates of Mammalian Selenoprotein Thioredoxin Reductase 1 (TrxR1) (AID 488772);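 also: NADPH fluorescence in the first read after selenite addition and not the 8 min delta; a drop in NADPH fluorescence below the no-compound background marks a TrxR1 substrate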
Method in brief: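 Quantitative HTS in Tris-HCl buffer at pH 7.5 with EDTA and Tween-20, using rat TrxR1, 400 uM NADPH and 400 uM selenite (final). A fall in initial NADPH fluorescence relative to background marked substrate behaviour.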

[8] = target: Thioredoxin reductase 1, cytoplasmic (Rattus norvegicus) (UniProt O89049); assay: qHTS Assay for Inhibitors of Mammalian Selenoprotein Thioredoxin Reductase 1 (TrxR1) (AID 488773); conditions: Potency: inhibition; also: nearly all actives have a fitted effect of over 40% in size; also: potency is read from the fitted curve at half-maximal effect
Method in brief: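 Steps: enzyme (90 nM) plus NADPH (400 uM final), 5 min at ~22 deg C; compound added, 15 min; selenite (400 uM final) added; fluorescence followed for 8 min. Concentration-response curves derived from the normalized delta values.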

[9] = target: Flap endonuclease 1 (Homo sapiens) (UniProt P39748); assay: qHTS Validation Assay for the Inhibitors of Human Flap endonuclease 1 (FEN1) (AID 488816); also: potency is read from the fitted curve at half-maximal effect
Method in brief: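 FEN1, dispensed as a 10 nM reagent, was preincubated with pin-transferred compounds for 15 min at room temperature before substrate was added (50 nM final). Plates were read at 0 and 15 min, and a four-parameter Hill equation was fitted to the concentration-response data.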

[10] = target: Tumor susceptibility gene 101 protein (Homo sapiens) (UniProt Q99816); assay: qHTS Validation Assay for Iinhibitors of HIV-1 Budding by Blocking the Interaction of PTAP/TSG101 (AID 485342; calls by dose curve)
Method in brief: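 FP read-out: FITC-PTAP peptide, 50 nM final, binding Tsg101 binding domain, 10 uM final; 20 min r.t.; 10 mM HEPES pH 7.5, 0.15 M NaCl, 0.01% Tween 20, 3 mM EDTA, 0.1 mM TCEP.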

Measured: Potency

Tumor susceptibility gene 101 protein (Homo sapiens), sequence (Q99816 whole entry, looked up, the tested form may be a part): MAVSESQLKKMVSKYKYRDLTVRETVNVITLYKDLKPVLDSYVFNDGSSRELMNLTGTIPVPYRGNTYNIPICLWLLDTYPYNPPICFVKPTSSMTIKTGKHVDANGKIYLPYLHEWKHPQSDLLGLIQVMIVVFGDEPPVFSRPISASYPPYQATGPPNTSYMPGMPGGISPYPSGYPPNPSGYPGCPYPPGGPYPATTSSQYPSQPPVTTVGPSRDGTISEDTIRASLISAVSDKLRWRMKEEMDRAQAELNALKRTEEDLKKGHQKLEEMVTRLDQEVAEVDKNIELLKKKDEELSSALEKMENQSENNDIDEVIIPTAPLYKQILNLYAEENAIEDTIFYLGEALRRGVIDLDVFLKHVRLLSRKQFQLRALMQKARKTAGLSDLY
Thioredoxin reductase 1, cytoplasmic (Rattus norvegicus), sequence (O89049 whole entry, looked up): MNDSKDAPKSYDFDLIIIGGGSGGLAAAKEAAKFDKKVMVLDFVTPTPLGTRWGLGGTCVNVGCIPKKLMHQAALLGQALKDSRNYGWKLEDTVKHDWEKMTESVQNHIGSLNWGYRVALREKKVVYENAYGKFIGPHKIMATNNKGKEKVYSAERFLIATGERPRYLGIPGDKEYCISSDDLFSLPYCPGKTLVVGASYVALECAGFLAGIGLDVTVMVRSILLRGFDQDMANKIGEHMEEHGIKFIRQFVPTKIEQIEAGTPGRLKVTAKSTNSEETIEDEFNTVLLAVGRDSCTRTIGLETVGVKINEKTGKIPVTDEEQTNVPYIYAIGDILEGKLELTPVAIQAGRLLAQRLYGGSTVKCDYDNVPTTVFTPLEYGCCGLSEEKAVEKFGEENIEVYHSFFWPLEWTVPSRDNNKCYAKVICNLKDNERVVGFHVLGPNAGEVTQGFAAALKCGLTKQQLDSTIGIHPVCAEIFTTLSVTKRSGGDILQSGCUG
DNA polymerase III PolC-type (Bacillus subtilis (strain 168)), sequence (P13267 whole entry, looked up): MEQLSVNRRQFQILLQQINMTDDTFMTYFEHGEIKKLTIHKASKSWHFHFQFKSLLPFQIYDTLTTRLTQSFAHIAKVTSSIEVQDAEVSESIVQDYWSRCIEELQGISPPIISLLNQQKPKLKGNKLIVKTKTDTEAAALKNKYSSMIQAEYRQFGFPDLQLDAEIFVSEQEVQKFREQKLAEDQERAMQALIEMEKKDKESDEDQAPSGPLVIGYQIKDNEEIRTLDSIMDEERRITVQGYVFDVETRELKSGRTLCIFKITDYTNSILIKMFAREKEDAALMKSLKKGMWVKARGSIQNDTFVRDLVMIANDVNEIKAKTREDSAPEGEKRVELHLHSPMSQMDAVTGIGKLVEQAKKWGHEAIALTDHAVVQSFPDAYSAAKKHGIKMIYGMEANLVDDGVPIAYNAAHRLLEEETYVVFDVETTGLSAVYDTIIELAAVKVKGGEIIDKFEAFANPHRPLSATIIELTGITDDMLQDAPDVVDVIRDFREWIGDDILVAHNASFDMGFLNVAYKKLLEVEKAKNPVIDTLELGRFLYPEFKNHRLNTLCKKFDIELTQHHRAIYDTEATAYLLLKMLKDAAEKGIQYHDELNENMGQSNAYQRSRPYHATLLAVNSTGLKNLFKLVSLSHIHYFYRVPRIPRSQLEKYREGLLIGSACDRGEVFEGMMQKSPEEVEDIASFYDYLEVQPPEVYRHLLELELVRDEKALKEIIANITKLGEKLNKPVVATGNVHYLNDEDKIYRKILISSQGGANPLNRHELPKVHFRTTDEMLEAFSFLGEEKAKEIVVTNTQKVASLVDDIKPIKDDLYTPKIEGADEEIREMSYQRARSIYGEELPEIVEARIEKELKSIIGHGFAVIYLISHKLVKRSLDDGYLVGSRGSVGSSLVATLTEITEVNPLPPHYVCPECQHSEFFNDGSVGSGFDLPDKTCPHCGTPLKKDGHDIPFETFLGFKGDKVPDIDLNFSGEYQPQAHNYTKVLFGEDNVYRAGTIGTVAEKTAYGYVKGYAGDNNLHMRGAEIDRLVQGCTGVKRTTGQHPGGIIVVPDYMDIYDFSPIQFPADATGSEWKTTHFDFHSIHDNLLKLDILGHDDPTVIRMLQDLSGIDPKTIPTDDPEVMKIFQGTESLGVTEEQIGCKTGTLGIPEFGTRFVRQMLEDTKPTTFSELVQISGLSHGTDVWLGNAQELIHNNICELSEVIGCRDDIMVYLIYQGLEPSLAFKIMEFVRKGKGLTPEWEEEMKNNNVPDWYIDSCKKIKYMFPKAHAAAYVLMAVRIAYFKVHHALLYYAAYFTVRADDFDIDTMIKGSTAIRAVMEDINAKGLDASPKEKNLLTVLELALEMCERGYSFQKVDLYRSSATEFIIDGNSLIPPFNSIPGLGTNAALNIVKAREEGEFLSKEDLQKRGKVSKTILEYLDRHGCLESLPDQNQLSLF
Beta-2 adrenergic receptor (Homo sapiens), sequence (P07550 whole entry, looked up): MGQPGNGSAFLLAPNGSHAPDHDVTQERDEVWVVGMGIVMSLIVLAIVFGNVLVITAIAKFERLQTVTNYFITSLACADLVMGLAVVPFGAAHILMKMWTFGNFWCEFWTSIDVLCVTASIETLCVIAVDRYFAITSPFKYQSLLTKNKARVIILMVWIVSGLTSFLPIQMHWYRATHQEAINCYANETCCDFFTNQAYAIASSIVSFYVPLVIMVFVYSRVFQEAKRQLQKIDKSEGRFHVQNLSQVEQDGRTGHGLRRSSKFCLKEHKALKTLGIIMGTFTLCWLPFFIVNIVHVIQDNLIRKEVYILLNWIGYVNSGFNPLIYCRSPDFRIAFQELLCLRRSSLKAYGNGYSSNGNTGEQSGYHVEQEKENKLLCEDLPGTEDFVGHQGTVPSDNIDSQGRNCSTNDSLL
Flap endonuclease 1 (Homo sapiens), sequence (P39748 whole entry, looked up): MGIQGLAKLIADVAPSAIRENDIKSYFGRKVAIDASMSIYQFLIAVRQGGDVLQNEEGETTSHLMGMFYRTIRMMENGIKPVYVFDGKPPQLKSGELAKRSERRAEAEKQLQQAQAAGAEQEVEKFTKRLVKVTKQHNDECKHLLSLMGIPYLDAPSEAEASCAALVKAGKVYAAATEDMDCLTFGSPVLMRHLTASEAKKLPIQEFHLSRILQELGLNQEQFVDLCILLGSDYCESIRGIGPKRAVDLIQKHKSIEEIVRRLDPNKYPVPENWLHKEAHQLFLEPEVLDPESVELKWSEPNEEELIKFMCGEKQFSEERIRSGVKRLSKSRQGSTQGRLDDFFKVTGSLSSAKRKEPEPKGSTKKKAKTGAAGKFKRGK
ATP-dependent 6-phosphofructokinase (Trypanosoma brucei brucei), sequence (O15648 whole entry, looked up): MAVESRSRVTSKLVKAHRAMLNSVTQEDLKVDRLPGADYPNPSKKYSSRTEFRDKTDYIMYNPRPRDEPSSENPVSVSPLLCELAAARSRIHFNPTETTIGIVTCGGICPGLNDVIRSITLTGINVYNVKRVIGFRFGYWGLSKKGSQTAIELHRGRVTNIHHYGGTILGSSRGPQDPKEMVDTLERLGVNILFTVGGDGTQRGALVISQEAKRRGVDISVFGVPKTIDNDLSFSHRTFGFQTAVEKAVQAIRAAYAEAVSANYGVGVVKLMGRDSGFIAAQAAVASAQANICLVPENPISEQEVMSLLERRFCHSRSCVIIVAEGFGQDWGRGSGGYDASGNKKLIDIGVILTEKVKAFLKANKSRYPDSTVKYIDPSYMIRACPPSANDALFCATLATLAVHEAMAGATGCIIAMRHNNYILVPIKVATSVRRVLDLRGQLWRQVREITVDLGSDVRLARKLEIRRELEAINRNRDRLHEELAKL

NC(CP(=O)(O)O)C(=O)O (configuration not stated)
not listed: [10]
inactive: all other assays above

c1ccc2sc(C3(N4CCCCC4)CCCCC3)cc2c1
not listed: [4] | [5] | [6]
inactive: all other assays above

O=C(O)Cc1cnc[nH]1
not listed: [10]
inactive: all other assays above

CNCCc1c[nH]c2ccc(O)cc12
not listed: [5] | [10]
inactive: all other assays above

C[C@@H](N)Cc1cnc[nH]1
not listed: [10]
inactive: all other assays above

CN[C@@H]1C[C@@H](c2ccc(Cl)c(Cl)c2)c2ccccc21
inactive: [1] | [10] | [3] | [7] | [8]

Cn1cnc(CCN)c1
not listed: [4]
inactive: all other assays above

S=C(NC1CCCCC1)N1CCC(c2cnc[nH]2)CC1
not listed: [10]
inactive: all other assays above

O=C(N[C@H]1CN2CCC1CC2)c1ccc(Cl)cc1
not listed: [5] | [6] | [10]
inactive: all other assays above

O=C(O)CC[N+](=O)[O-]
inactive: all assays above

CCCCc1ccc(C(=O)O)nc1
inactive: all assays above

COc1cc(C(O)CN)ccc1O (configuration not stated)
inactive: all assays above

Oc1ccc2c3c1O[C@H]1c4[nH]c5c(c4C[C@@]4(O)[C@@H](C2)N(CC2CC2)CC[C@]314)C[C@@]1(O)[C@H]2Cc3ccc(O)c4c3[C@@]1(CCN2CC1CC1)[C@H]5O4
active: [5] 2080 nM
not listed: [6] | [9]
inactive: all other assays above

CCCN(CCC)[C@@H]1CCc2ccc(O)cc2C1
not listed: [10]
inactive: all other assays above

NC1CC1c1ccccc1 (configuration not stated)
not listed: [10]
inactive: all other assays above

NC(N)=NOCCC(N)C(=O)O (configuration not stated)
not listed: [4]
inactive: all other assays above

NCCc1c[nH]c2ccc(O)cc12
inactive: all assays above

CCCN1CCC[C@H](c2cccc(O)c2)C1
not listed: [9] | [10]
inactive: all other assays above

C#CCOC(=O)C1=CCCN(C)C1
not listed: [4]
inactive: all other assays above

NC(CCP(=O)(O)O)C(=O)O (configuration not stated)
not listed: [10]
inactive: all other assays above

CS(=N)(=O)CC[C@H](N)C(=O)O (some centres not stated)
not listed: [10]
inactive: all other assays above

CC[C@@H](C(N)=O)N1CCCC1=O
not listed: [5] | [6] | [10]
inactive: all other assays above

O=C(O)[C@@H]1CCN1
not listed: [10]
inactive: all other assays above

NC(=NCCC[C@H](N)C(=O)O)N[N+](=O)[O-]
not listed: [5] | [10]
inactive: all other assays above

c1ccc(C2(c3ccccc3)CC2C2=NCCN2)cc1 (configuration not stated)
not listed: [5] | [6]
inactive: all other assays above

C[N+]1(C)C2CCC1CC(OC(=O)C(CO)c1ccccc1)C2 (configuration not stated)
inactive: all assays above

Clc1cnc(Oc2ccc(Oc3ncc(Cl)cc3Cl)cc2)c(Cl)c1
inactive: all assays above

C[C@@H]1O[C@H](C[N+](C)(C)C)C[C@H]1O
not listed: [10]
inactive: all other assays above

CCCN1CCO[C@@H]2c3cc(O)ccc3OC[C@H]21
not listed: [10]
inactive: all other assays above

C[N+]1(C)C2CC(OC(=O)[C@H](CO)c3ccccc3)CC1C1OC12 (some centres not stated)
inactive: [4] | [9]

NC(=O)CN1CC(O)CC1=O (configuration not stated)
not listed: [4] | [9] | [10]
inactive: all other assays above

CCCN(CCC)C1CCc2ccc(O)cc2C1 (configuration not stated)
inactive: [1] | [2] | [3] | [5] | [8] | [9]

O=C1CCCN1CC#CCN1CCCC1
not listed: [4] | [10]
inactive: all other assays above

C[C@]12N[C@H](Cc3ccccc31)c1ccccc12
not listed: [4] | [10]
inactive: all other assays above

C[C@]12CCC3C(CC[C@H]4C[C@H](O)CC[C@]34C)C1CC[C@@H]2C(=O)CO (some centres not stated)
inactive: [1] | [3] | [4] | [7] | [8] | [9]

Clc1ccc(C(c2ccc(Cl)cc2)n2cc[n+](CC(OCc3ccc(Cl)cc3Cl)c3ccc(Cl)cc3Cl)c2)cc1 (configuration not stated)
inactive: [9]

CC[C@@]1(O)C(=O)OCc2c1cc1n(c2=O)Cc2cc3ccccc3nc2-1
active: [5] 1470 nM | [6] 2330 nM
not listed: [2] | [10]
inactive: all other assays above

Cc1c(C(=O)c2cccc3ccccc23)c2cccc3c2n1[C@H](CN1CCOCC1)CO3
inactive: [1] | [3] | [4] | [7] | [8] | [9]

CC[C@@H]1C(=O)OC[C@@H]1Cc1cncn1C
inactive: [5] | [6]

CN1C2CCC1CC(OC(=O)c1cc(Cl)cc(Cl)c1)C2 (configuration not stated)
inactive: [1] | [3] | [4] | [6] | [8] | [9]

CC(C)Oc1cccnc1N(C)C1CCN(Cc2ccccc2)CC1
not listed: [4] | [10]
inactive: all other assays above

C/C=C(/C)C(=O)O[C@H]1C(C)=C2[C@H]([C@@H]1OC(=O)CCCCCCC)[C@@](C)(OC(C)=O)C[C@H](OC(=O)CCC)[C@@]1(O)[C@H]2OC(=O)[C@@]1(C)O
inactive: [10] | [3] | [9]

CC1=NN=C(c2ccc(N)cc2)c2cc3c(cc2C1)OCO3
not listed: [4] | [10]
inactive: all other assays above

CC(C)NC(C)Cc1ccc(I)cc1 (configuration not stated)
inactive: [1] | [2] | [3] | [7] | [8] | [9]

NCCc1c[nH]c2ccccc12
not listed: [4] | [10]
inactive: all other assays above

O=C(Cc1ccc(Cl)c(Cl)c1)N1CCCCC1CN1CCCC1 (configuration not stated)
not listed: [5] | [6] | [10]
inactive: all other assays above

CNCCc1ccc(O)c(O)c1
active: [8] 13400 nM | [9] 2990 nM
not listed: [4] | [10]
inactive: all other assays above

CC(=O)[C@H]1CCC2C3CC[C@H]4C[C@H](O)CC[C@]4(C)C3CC[C@@]21C (some centres not stated)
not listed: [4] | [10]
inactive: all other assays above

COc1ccc2c(c[n+](C)c3c4cc5c(cc4ccc23)OCO5)c1OC
inactive: [3] | [5] | [7] | [8]
active: [1] 26700 nM

CC(=O)NCCc1c[nH]c2ccccc12
not listed: [4] | [10]
inactive: all other assays above

C[N+](C)(C)CC(=O)O
inactive: [6] | [9]

CCn1cc(C(=O)O)c(=O)c2cc3c(cc21)OCO3
inactive: [7]

CC(Cc1ccc(O)cc1)NCC(O)c1cc(O)cc(O)c1 (configuration not stated)
inactive: [1] | [2] | [5] | [6] | [7] | [8]

C=CCN1CC[C@]23CCCCC2[C@H]1Cc1ccc(O)cc13 (some centres not stated)
not listed: [4] | [10]
inactive: all other assays above

Cc1nccc2c1[nH]c1ccccc12
inactive: [1] | [3] | [5] | [6] | [7] | [8]

COC(=O)[C@@H](N)CCCN=C(N)N[N+](=O)[O-]
not listed: [5] | [6] | [10]
inactive: all other assays above

NC1CCc2cc(O)c(O)cc2C1 (configuration not stated)
inactive: [1] | [2] | [3] | [5] | [6] | [7]

c1ccc(CCCN2CCN(CCOC(c3ccccc3)c3ccccc3)CC2)cc1
active: [5] 2080 nM
not listed: [4] | [6] | [10]
inactive: all other assays above

NCc1cc(=O)[nH]o1
not listed: [4] | [10]
inactive: all other assays above

Source: PubChem BioAssay (NCATS)
